Bioassay records deposited in PubChem BioAssay by National Center for Advancing Translational Sciences (NCATS).
POLI inh: qHTS for Inhibitors of Polymerase Iota. Potency, µM (doses to about 115 µM), inactives show at the highest dose activity, negative = inhibition, most hits filed as inhibitors. 1% of 390,000 active. AID 588590, 2011. DNA polymerase iota (Homo sapiens), Q9UNA4. Pol iota fluorescent replication assay, 10 min; further: potency means the concentration at half of the fitted maximal effect
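Fluorescent replication assay read twice, at 0 min and 10 min after adding 50 nM (final) substrate. Enzyme (10 nM) and compounds were first incubated 15 min at room temperature; enzyme-free buffer wells were negative controls.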
WRN helicase inh: qHTS for Inhibitors of WRN Helicase. Bifunctional 3'-5' exonuclease/ATP-dependent helicase WRN (Homo sapiens), Q14191. WRN helicase unwinding, fluorescent forked duplex, kinetic. Potency, µM (doses to about 114 µM), for the others: at the top dose activity change, negative = inhibition, actives largely listed as inhibitors. 0.46% of 360,000 active; further: potency means the concentration at half of the fitted maximal effect; on the % scale 0 is the no-effect control and ±100 the full control effect; nearly all actives have a fitted effect of over 55% in size
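Primary qHTS, 1536-well format. 20 nM WRN + compound, 15 min RT; start with 100 nM forked fluorophore/quencher duplex, 2 mM ATP (final); kinetic read ex 525/em 598 nm.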
FEN1 inh: qHTS Assay for the Inhibitors of Human Flap endonuclease 1 (FEN1). 0.35% of 390,000 active. P39748. Potency, µM (top dose mostly 114 µM), for the others: at the highest dose activity change, negative = inhibition, hits mostly inhibitors. Recombinant FEN1 flap cleavage, fluorescence, 15 min. AID 588795, 2011; further: potency means the concentration at half of the fitted maximal effect; on the % scale 0 is the no-effect control and ±100 the full control effect; nearly all actives have a fitted effect of over 65% in size
Target sequence (P39748 whole entry, looked up): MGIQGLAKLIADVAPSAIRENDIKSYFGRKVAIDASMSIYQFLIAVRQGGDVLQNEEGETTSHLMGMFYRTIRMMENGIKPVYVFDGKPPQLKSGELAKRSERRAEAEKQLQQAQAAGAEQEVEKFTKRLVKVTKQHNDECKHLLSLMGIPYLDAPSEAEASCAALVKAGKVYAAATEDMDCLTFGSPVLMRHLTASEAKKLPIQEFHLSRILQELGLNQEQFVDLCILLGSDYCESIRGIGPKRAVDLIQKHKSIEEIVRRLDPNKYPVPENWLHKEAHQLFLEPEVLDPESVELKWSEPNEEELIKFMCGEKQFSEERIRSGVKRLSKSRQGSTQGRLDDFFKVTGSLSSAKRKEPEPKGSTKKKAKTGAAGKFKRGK
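Nuclease activity of 10 nM FEN1 was measured after 15 min of room-temperature exposure to titrated compounds, by adding 50 nM flap substrate and reading plates at 0 and 15 min.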
Pol beta inh: qHTS Assay for Inhibitors of DNA Polymerase Beta; P06746; Pol beta primer extension/strand displacement, fluorescence kinetic; Potency, µM (doses to about 114 µM), for inactives: at the highest dose activity change, negative = inhibition, usual class: inhibitors; 1.3% of 340,000 active; AID 485314, 2010; further: potency means the concentration at half of the fitted maximal effect; on the % scale 0 is the no-effect control and ±100 the full control effect
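Pol beta (10 nM) and compounds were preincubated 15 min at room temperature, then 50 nM substrate (final) started primer extension/strand displacement. Reads were taken at 0 and 10 min; concentration-response data were fitted to a four-parameter Hill equation.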
Pol eta inh-1: qHTS for Inhibitors of Polymerase Eta; DNA polymerase eta (Homo sapiens), Q9Y253; recombinant Pol eta, fluorescent DNA replication assay; Potency, µM (highest dose often 114 µM), inactives show at the highest dose activity change, negative = inhibition, most hits filed as inhibitors; 1.2% of 390,000 active; AID 588591, 2011; further: potency means the concentration at half of the fitted maximal effect; on the % scale 0 is the no-effect control and ±100 the full control effect
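Pol eta (10 nM) was preincubated with compounds for 15 min at room temperature, after which fluorescent replication substrate (50 nM final) was added to start the reaction. Fluorescence was read kinetically at 0 and 10 min.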
Pol kappa inh-1: qHTS for Inhibitors of Polymerase Kappa; DNA polymerase kappa (Homo sapiens), Q9UBT6; purified Pol kappa, fluorescent DNA synthesis assay, 10 min; Potency, µM (titrated, usually from 107 µM), for the others: top-dose activity, negative = inhibition, hits mostly inhibitors; 0.53% of 400,000 active; AID 588579, 2011; further: potency means the concentration at half of the fitted maximal effect; on the % scale 0 is the no-effect control and ±100 the full control effect
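10 nM Pol kappa preincubated 15 min at room temperature with compounds, then reaction started with substrate at 50 nM final. Fluorescence read kinetically at 0 and 10 min; buffer-only wells served as negative control.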
TbPGK inh: qHTS for inhibitors of Phosphogylcerate Kinase: Hit Validation Screen | Potency, µM (highest dose often 57.5 µM), for inactives: at the highest dose activity change, negative = inhibition, most hits filed as inhibitors | TbPGK coupled GAPDH assay, Kinase-Glo luminescence | 79% of 500 active | shares compounds with Pol kappa inh-1 | AID 686980, 2013; further: potency means the concentration at half of the fitted maximal effect; on the % scale 0 is the no-effect control and ±100 the full control effect; nearly all actives have a fitted effect of over 65% in size
POLI cherry-pick: qHTS for Inhibitors of Polymerase Iota: Confirmatory Assay for Cherry-picked Compounds; Potency, µM, most hits filed as inhibitors; shares compounds with Pol kappa inh-1; Pol iota primer extension, TAMRA/BHQ fluorescence; 77% of 1,500 active; AID 720496, 2013; further: potency means the concentration at half of the fitted maximal effect
GALK inh confirm: Confirmation Assay for Inhibitors of Human Galactokinase (GALK) | shares compounds with Pol eta inh-1 | purified GALK, Kinase-Glo ATP depletion luminescence | 70% of 150 active | Potency, µM (highest dose often 115 µM), for inactives: at the top dose activity, negative = inhibition, usual class: inhibitors
GALK redox cs: Confirmatory Assay for Inhibitors of Human Galactokinase (GALK): Phenol-HRP redox assay counterscreen; Potency, µM (highest dose often 115 µM), for inactives: top-dose activity change, negative = H2O2 signal, hits mostly inhibitors; Phenol red-HRP H2O2 redox cycling, absorbance 600 nm; shares compounds with Pol eta inh-1; 40% of 150 active
HEK293 tox: Secondary Assay for Inhibitors of Human Galactokinase (GALK): HEK-293 Cell Viability Assay; shares compounds with Pol eta inh-1; HEK-293 viability, ATP luminescence (CellTiter-Glo), 24/48 h; Potency, µM (titrated, usually from 46.1 µM), inactives show at the top dose activity change, negative = cytotoxicity, actives largely listed as inhibitors; 10% of 170 active; further: potency means the concentration at half of the fitted maximal effect; on the % scale 0 is the no-effect control and ±100 the full control effect
Pol kappa inh-2: qHTS for Inhibitors of Polymerase Kappa: Confirmatory Assay for Cherry-picked Compounds; shares compounds with Pol eta inh-1; purified Pol-kappa, fluorescent strand-displacement substrate; Potency, µM, actives largely listed as inhibitors; 76% of 920 active; AID 720501, 2013; further: potency means the concentration at half of the fitted maximal effect
Pol eta inh-2: qHTS for Inhibitors of Polymerase Eta: Confirmatory Assay for Cherry-picked Compounds; Potency, µM, usual class: inhibitors; 64% of 2,600 active; Pol eta primer extension, TAMRA/BHQ fluorescence, 10 min; shares compounds with Pol eta inh-1; AID 720502, 2013; further: potency means the concentration at half of the fitted maximal effect
Numbers without * were called inactive; ? = inconclusive; / = no result shown; [ ] = another dose, or the depositor's remark. A selection: hits, their analogues and other compounds. The true share with any hit is near 2.4%. The call rests on the fitted dose curve; in most records, active means well fitted curve in the direction sought with a large enough effect; inconclusive means small, poorly fitted or top-dose-only effect, or another doubt; inactive means no such curve, though single readings can be large; an effect the other way counts as inactive or inconclusive.

SMILES	POLI inh	WRN helicase inh	FEN1 inh	Pol beta inh	Pol eta inh-1	Pol kappa inh-1	POLI cherry-pick	Pol eta inh-2	others
COc1ccc(N2Cc3cccc(C(=O)Nc4ccc(C(C)C)cc4)c3C2=O)cc1	56µM*	/	9%	11µM*	/	?	?	?	Pol kappa inh-2=30*
O=c1cc(-c2ccc(O)cc2)oc2c(O)c(O)c(O)c(O)c12	10µM*	7.1µM*	20µM*	2.2µM*	1.6µM*	10µM*	7.5*	5.4*	TbPGK inh=0.92µM*;Pol kappa inh-2=4.7*
CCN(CC)C(=O)COc1ccc(N(C)S(=O)(=O)c2ccc(NC(C)=O)cc2)cc1	14%	3%	-10%	15%	34%	-4%	/	/
CN(CC(=O)Nc1cccc(F)c1)C(=O)c1cccc(-n2cccc2)c1	20µM*	32µM*	-14%	/	7.9µM*	?	30*	76*
CN(CC(=O)Nc1c(Cl)cccc1Cl)C(=O)c1cccc(-n2cccc2)c1	14µM*	50µM*	-11%	/	20µM*	79µM*	17*	30*
O=C(O)c1ccc(-c2ccc(/C=C3\NC(=O)N(Cc4ccc(Cl)cc4)C3=O)o2)cc1	28µM*	-10%[11.6 µM]	-2%	-3%	22µM*	?	38*	27*
COc1ccc(CNC(=O)C2CCN(S(=O)(=O)c3c(C)noc3/C=C/c3cccs3)CC2)cc1	12%	/	18%	-1%	-28%	1%	/	/
Oc1ccc(/C=C/c2ccc(/C=C/c3ccc(O)cc3)c(Br)c2)cc1	/	/	/	/	/	2%[60.1 µM]	/	/
